About 83,000 compounds went through this panel and 20% of them were active in at least one assay; those are over-represented in the sample as a whole.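 Treatment: one concentration, 48 hours, 96-well format. Scoring: percent growth, with anything below 10 considered active.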 Unmarked numbers belong to inactive results. Calls of active or inactive are those of the source.
Legend:
Test in all cases: NCI-60 one-dose screen, 48 h (100 = growth as untreated, 0 = no growth, -100 = all killed)
Details in all cases: 10 µM unless noted
HCT-15 colon = test system: HCT-15 colon
HT29 colon = test system: HT29 colon
SNB-75 CNS = test system: SNB-75 CNS
SNB-19 CNS = test system: SNB-19 CNS
U251 CNS = test system: U251 CNS
PC-3 prostate = test system: PC-3 prostate
SK-MEL-5 melanoma = test system: SK-MEL-5 melanoma
UACC-62 melanoma = test system: UACC-62 melanoma
LOX IMVI melanoma = test system: LOX IMVI melanoma
SK-MEL-28 melanoma = test system: SK-MEL-28 melanoma

| SMILES | growth (HCT-15 colon) | growth (HT29 colon) | growth (SNB-75 CNS) | growth (SNB-19 CNS) | growth (U251 CNS) | growth (PC-3 prostate) | growth (SK-MEL-5 melanoma) | growth (UACC-62 melanoma) | growth (LOX IMVI melanoma) | growth (SK-MEL-28 melanoma) |
| --- | --- | --- | --- | --- | --- | --- | --- | --- | --- | --- |
| CN(C)CC1CCC(CN(C)C)C1=O (stereo not given) | 105% | 103% | 102% | 102% | 102% | 96.7% | 108% | 102% | 106% | 112% |
| CC(C)=CCCC(C)c1ccc(C)c2c1OCN(CCCCCO)C2 (stereo not given) | 94% | 27.2% | 85.6% | 88.8% | 83.8% | 66.6% | 91.7% | 82.8% | 77.6% | 115% |
| CS(=O)(=O)c1ccc(-c2cnn3ccc(-c4cccc(S(=O)(=O)C5CC5)c4)nc23)cc1 | 57% | 34% | 14% | 67.3% | 68.7% | 40.3% | 63.2% | 53.3% | 44.1% | 69.7% |
| COc1ccc2cc1Oc1ccc(cc1)C[C@H]1c3c(cc4c(c3Oc3cc5c(cc3OC)CCN(C)[C@@H]5C2)OCO4)CCN1C | 27% | 4.38% (active) | 71.4% | 75.9% | 26.8% | 43.9% | -97% (active) | 34.4% | -41.7% (active) | -54.9% (active) |
| CCOCCNC1=C(Cl)C(=O)c2ccccc2C1=O | 95% | 107% | 57.9% | 111% | 100% | 92.6% | 67.2% | 101% | 70.6% | 117% |
| O=c1c2ccccc2n2cnc3ccc(Cl)c1c32 | 66.4% | 73.4% | 100% | 83.8% | 78.4% | 85.2% | 77% | 64.6% | 62.8% | 92.2% |
| CC1=C([Se]CC(OC(=O)CC[Se]c2ccccc2)C(=O)NC(C)(C)C)C(=O)c2ccccc2C1=O (stereo not given) | 4.43% (active) | 5.28% (active) | -89.2% (active) | -88.1% (active) | -36% (active) | -36% (active) | -97.4% (active) | -76.4% (active) | -0.738% (active) | -92.2% (active) |
| C=CCOC(=O)Nc1cccn([C@H](Cc2ccccc2)C(=O)NCCC(C)C)c1=O | 111% | 99.7% | 91.1% | 85.9% | 101% | 92.3% | 102% | 97.1% | 90.8% | 97.6% |
| CC1(C)CC(=O)C2=C(C1)N(c1ccc(OC(F)(F)F)cc1)C(N)=C(C#N)C2c1ccc(Br)cc1F (stereo not given) | 71.4% | 79.7% | 54.1% | 34.4% | 56.2% | 51.9% | 92.9% | 78.5% | 54.5% | 90.8% |
| O=c1c2cnn(-c3ccccc3)c2n2c(CN3CCOCC3)nnc2n1-c1ccccc1 | 101% | 74.9% | 98% | 106% | 89.4% | 78.2% | 102% | 98% | 96.9% | 107% |
| CCN(C)S(=O)(=O)Nc1cccc(Nc2ncnc3cc(NC(=O)CCl)ccc23)c1Cl | -12.3% (active) | -56.9% (active) | 6.04% (active) | 16.7% | -77.4% (active) | 0.153% (active) | -83.6% (active) | -22.5% (active) | -79% (active) | 28.8% |
| CCOC(=O)NC(C)C | 109% | 107% | 96.8% | 99.3% | 106% | 82% | 103% | 105% | 102% | 119% |
| COc1cccc(CNc2ccc3ncnc(Nc4ccc(F)c(Cl)c4)c3c2)c1 | 53.2% | 88.3% | 79.3% | 69% | 71.4% | 52.7% | 89.5% | 81.1% | 69.8% | 107% |
| COc1cc(/C=C/C(=O)c2ccc(F)cc2)ccc1OCCCCOc1ccc(/C=C/C(=O)c2c(C)nc3ccccc3c2C)cc1OC | 96.5% | 100% | 97.1% | 110% | 83.3% | 93.2% | 62.4% | 73.1% | 90.2% | 122% |
| COc1cc(/C=C2/C=C(c3ccccc3)N(CCc3ccc(S(N)(=O)=O)cc3)C2=O)cc(OC)c1OC | 100% | 94.7% | 71.9% | 101% | 87% | 44.2% | 90.7% | 89.6% | 101% | 119% |
| N#CC(C#N)N=Nc1ccc(Br)cc1 | 16.8% | 20.9% | 94.2% | 96.3% | 83.4% | 19.1% | 77.9% | 37.4% | 60.1% | 43.8% |
| O=C1/C(=C/c2cn(-c3ccccc3)nc2-c2ccccc2)SC(=S)N1C1CCCCC1 | 109% | 111% | 99.2% | 96.9% | 107% | 96.3% | 100% | 92.6% | 91% | 101% |
| CCC(=C(c1ccc(OCCN2CCCCC2)cc1)c1ccc(OCCN2CCCCC2)cc1)c1ccc(Cl)cc1 | -84.9% (active) | -74.6% (active) | -96.4% (active) | -94.5% (active) | -82.2% (active) | -81.2% (active) | -96.8% (active) | -89.7% (active) | -84.8% (active) | -97% (active) |
| COc1ccc(-c2ccc(=O)oc2-c2cc(OC)c(OC)c(OC)c2)cc1O | 12.1% | -24% (active) | 38.8% | 25.3% | 19.8% | 36.9% | -55.5% (active) | 34.7% | 17.8% | 47.4% |
| COc1cc(-c2cncn2-c2ccc(-c3nc4ccc(F)cc4s3)cc2)ccc1F | 30.5% | 30.8% | 127% | 86.7% | 83% | 107% | 68.7% | 84.8% | 86.7% | 95.9% |
| CC1CCN(S(=O)(=O)c2ccc(S(=O)(=O)N3CCCC(c4nc5c(nnn5Cc5cccc(Cl)c5)c(=O)[nH]4)C3)cc2)CC1 (stereo not given) | 36.1% | 17.1% | 21.6% | 67.6% | 45.1% | 47% | 24.1% | 40.2% | 42.4% | 62% |
| COC(=O)CC[C@H](C)[C@H]1CC[C@H]2[C@@H]3CC[C@@H]4CC5(CC[C@]4(C)[C@H]3CC(=O)[C@]12C)Nc1ccccc1NC5=NC(C)(C)C (stereo not given in full) | 51.4% | 69.8% | 71.1% | 81.5% | 48.3% | 56.5% | 77.5% | 57.9% | 47.4% | 89.2% |
| COc1ccc(C(=O)/C=C/c2c(C(F)(F)F)nc3ccccn23)cc1OC | -13.6% (active) | 6.89% (active) | -19.9% (active) | 16.5% | 7.17% (active) | 30.6% | 4.43% (active) | 5.04% (active) | -53.1% (active) | 28.2% |
| C#COc1cccc(Nc2c(C#N)cnc3ncc(NC(=O)CCl)cc23)c1 | 22.8% [6.25 µM] | 3.12% [6.25 µM] (active) | 54.2% [6.25 µM] | 11% [6.25 µM] | -42.8% [6.25 µM] (active) | 19.6% [6.25 µM] | 47.7% [6.25 µM] | 37.5% [6.25 µM] | -2.95% [6.25 µM] (active) | 50.8% [6.25 µM] |
| Nc1nc2ccccc2c2c1S(=O)(=O)c1ccc(Cl)cc1C2=O | 1.95% (active) | 7.01% (active) | 24.5% | 48.8% | 11.9% | 16.5% | 28.5% | 24.7% | 8.26% (active) | 34.5% |
| CCN(CC)CCn1c2ccc(O)cc2c2sc3cc(O)ccc3c(=O)c21 | 29.1% | 27.1% | 76.1% | 23.4% | 28.8% | 31.5% | 60.7% | 39.4% | 8.55% (active) | 54.5% |
| Cc1cc(N2CCN(CCNc3ccnc4cc(Cl)ccc34)CC2)nc(N2CCOCC2)n1 | 27.4% | 20.7% | 88.3% | 89.9% | 64.5% | 65.1% | 25.4% | 60.2% | 13.7% | 77.5% |
